Assay outcomes as filed in PubChem BioAssay.
MEP2 TOR yeast: modulators of TOR pathway MEP2-GFP in S. cerevisiae. S. cerevisiae MEP2-GFP strain, flow cytometry GFP, 3 h; 100% = DMSO control level. GFP response vs DMSO, % at 10 µM. 330,000 compounds, 0.51% hits. AID 2016;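 active = GFP response versus DMSO above a set limit, roughly screen mean plus 3 SD, cut at about 180% in these data; inconclusive = fewer than 70 cells counted for a yeast strain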;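 note: median GFP fluorescence of the barcode-gated MEP2-GFP cells per well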
AGP1 TOR yeast: modulators of TOR pathway AGP1-GFP in S. cerevisiae; 320,000 compounds, 0.02% hits; S. cerevisiae AGP1-GFP multiplex flow cytometry, 3 h; GFP as percent of DMSO wells; GFP response vs DMSO, % at 10 µM;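 active = GFP response relative to DMSO above a set limit, near screen average plus 3 SD, cut at about 150% in these data; inconclusive = fewer than 70 cells counted for the yeast strain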;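 note: median GFP channel fluorescence of the gated AGP1 strain per well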
VLA-4 inh: inhibition in a human VLA-4 binding assay | inhibition, % (about 7 µM as worked out from the volumes in the protocol) | P13612 | 330,000 compounds, 0.2% hits | VLA-4 expressing cells, ligand binding flow cytometry; in the data active = inhibition above about 50%
Target sequence (P13612 whole entry, looked up): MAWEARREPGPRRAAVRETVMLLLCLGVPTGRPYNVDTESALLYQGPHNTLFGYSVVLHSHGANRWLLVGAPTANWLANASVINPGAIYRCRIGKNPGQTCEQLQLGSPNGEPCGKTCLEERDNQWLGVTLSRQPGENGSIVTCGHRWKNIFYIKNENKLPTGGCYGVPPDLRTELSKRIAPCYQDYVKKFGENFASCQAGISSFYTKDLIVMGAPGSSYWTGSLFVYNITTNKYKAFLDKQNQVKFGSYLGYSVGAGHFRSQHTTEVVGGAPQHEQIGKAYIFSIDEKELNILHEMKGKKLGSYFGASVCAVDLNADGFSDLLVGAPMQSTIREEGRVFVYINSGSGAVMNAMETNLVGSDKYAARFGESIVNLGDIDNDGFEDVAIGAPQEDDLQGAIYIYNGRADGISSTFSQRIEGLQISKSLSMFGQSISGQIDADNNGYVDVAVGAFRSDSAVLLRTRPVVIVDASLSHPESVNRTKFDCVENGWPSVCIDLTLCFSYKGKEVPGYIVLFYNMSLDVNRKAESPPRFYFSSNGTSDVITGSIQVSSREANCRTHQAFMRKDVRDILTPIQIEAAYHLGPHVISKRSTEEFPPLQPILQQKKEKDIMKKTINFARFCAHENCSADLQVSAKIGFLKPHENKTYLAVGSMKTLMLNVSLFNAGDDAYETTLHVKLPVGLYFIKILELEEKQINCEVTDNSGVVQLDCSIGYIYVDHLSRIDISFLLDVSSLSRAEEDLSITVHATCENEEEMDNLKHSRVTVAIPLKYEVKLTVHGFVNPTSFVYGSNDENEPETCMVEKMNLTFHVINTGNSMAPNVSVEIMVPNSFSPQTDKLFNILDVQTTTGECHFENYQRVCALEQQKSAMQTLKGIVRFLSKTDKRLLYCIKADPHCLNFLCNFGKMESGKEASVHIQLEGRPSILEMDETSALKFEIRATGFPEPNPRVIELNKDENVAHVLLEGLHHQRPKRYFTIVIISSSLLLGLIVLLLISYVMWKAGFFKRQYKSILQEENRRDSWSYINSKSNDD
LAP4-GFP MLPCN: alters LAP4-GFP fluorescence in TOR pathway yeast screen | S. cerevisiae LAP4-GFP multiplex, flow cytometry GFP, 3 h; median GFP as percent of DMSO wells | GFP response vs DMSO, % at 10 µM | 320,000 compounds, 0.34% hits | AID 2023;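 active = GFP response vs DMSO above a set limit, about the screen mean plus 3 SD, cut at about 150% in these data; inconclusive = under 70 cell events counted for the yeast strain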
CIT2-GFP yeast: alters CIT2-GFP fluorescence in TOR pathway yeast screen; S. cerevisiae CIT2-GFP strain, flow cytometry, 3 h; 100 means same as DMSO wells; 320,000 compounds, 0.065% hits; GFP response vs DMSO, % at 10 µM;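 active = GFP response relative to DMSO above a set limit, near the screen mean plus 3 SD, cut at about 150% in these data; inconclusive = Fewer than 70 cells measured for a yeast strain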;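 note: ratio of well median GFP fluorescence to mean of DMSO wells on the plate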
RPL19A TOR yeast: alters RPL19A-GFP fluorescence in TOR pathway yeast screen | 330,000 compounds, 0.3% hits | percent response vs DMSO, % at 10 µM | S. cerevisiae RPL19A-GFP strain, flow cytometry, 3 h; hits give low values | AID 2025;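 active = percent response vs DMSO below 50%; inconclusive = fewer than 70 events counted for the yeast strain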;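 note: median channel GFP fluorescence of the barcoded RPL19A-GFP strain; ratio of sample median GFP to plate DMSO average so 100% = DMSO; lower means less RPL19A-GFP as with rapamycin TOR inhibition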
The depositor's hits bear a star; ? = inconclusive; nt = no result given; ! = a repeat was not active; [ ] = remark or other dose. In the library only some 1.1% were active in any assay of this set; here they are far more common.

SMILES	MEP2 TOR yeast	AGP1 TOR yeast	VLA-4 inh	LAP4-GFP MLPCN	CIT2-GFP yeast	RPL19A TOR yeast
CCOC(=O)/C=C1\SCC(=O)N1Cc1nnc(-c2ccccc2Br)o1	289*	30	-5	94	95	nt
COc1ccc(-c2c(C)oc3c(CN4CCN(C)CC4)c(O)ccc3c2=O)cc1	100	101	30	94	102	100
CCn1c(SCC(=O)Nc2cc(C)on2)nnc1-c1ccncc1	92	104	-11	93	95	98
Nc1cccc2c1C(=O)N(C(=O)c1ccco1)C2=O	109	101	3	112	110	94
O=C1C(Br)=Cc2cccc3cccc1c23	389*[may fluoresce violet]	?	1	87	?	35*[may fluoresce violet]
N=c1c(C(=O)NCC2CCCO2)cc2c(=O)n3ccccc3nc2n1Cc1ccccc1 (configuration not stated)	212*[may fluoresce red and violet]	?	-4	58	?	?
COC(=O)c1ccc(C(=O)NC(=S)Nc2ccc3nc(SC)sc3c2)cc1	346*	85	3	113	116	94
O=C1C2C3C=CC(C4CC34)C2C(=O)N1/N=C/c1ccc([N+](=O)[O-])o1 (configuration not stated)	99	89	6	158*	80	94
CC(=O)NCCc1nc2cc(NC(=O)c3cccs3)ccc2n1C	271*[may fluoresce violet]	50	0	99	?	90
CCc1noc(C)c1C(=O)Nc1nnc(CC(C)C)s1	101	92	9	114	81	96
Cc1cc(C)nc(NS(=O)(=O)c2ccc(N3C(=O)C4CC=C(Cl)CC4C3=O)cc2)n1 (configuration not stated)	?	?	0	?	?	12*[may fluoresce violet]
CSc1ccc(-c2cc(=O)c3ccccc3o2)cc1	99	83	-6	170*	73	80
Cc1nc(SCC(N)=O)c([N+](=O)[O-])[nH]1	101	101	-2	100	102	97
CO[C@@]1(NC(=O)C2SC(=C(C(N)=O)C(=O)O)S2)C(=O)N2C(C(=O)O)=C(CSc3nnnn3C)CS[C@@H]21 (some centres not stated)	102	97	11	97	93	103
Cc1ccc2[nH]c3c(=O)n(CC(=O)N4CCN(C)CC4)ncc3c2c1	193*	115	10	111	117	78
CCCCN1C(=O)C(=Nc2cccc3cnccc23)c2ccccc21	85	93	26	92	91	95
O=C(COc1ccc([N+](=O)[O-])cc1)NNC(=S)NC(=O)c1ccc(Br)cc1	106	106	61*	103	95	100
CCN(CC)c1ccc(/C=C(\C#N)C(N)=S)cc1	118	86	-22	138	100	89
C[C@H](CO)N1C[C@H](C)[C@@H](CN(C)S(=O)(=O)c2ccccc2)Oc2c(NC(=O)CCC(F)(F)F)cccc2C1=O	nt	nt	3	nt	nt	nt
COC(=O)c1ccccc1-c1ccc(/C=N/NC(=O)c2cc3ccccc3o2)o1	88	91	-8	92	87	98
O=C(Nc1ccc2c(c1)OCO2)c1cnn2c(C(F)(F)F)cc(-c3ccco3)nc12	102	100	-9	102	109	101
CC1CCN(CCCNC(=O)C2CCN(S(=O)(=O)N3CCC4(CC3)OCCO4)CC2)CC1	131	18	8	84	?	45*[may fluoresce violet]
CC1=C(C#N)c2nc(N)c(C#N)c(C)c2/C1=C\c1ccc(OCC(=O)O)c(Cl)c1	89	100	6	83	75	102
Cc1cc(SCc2ccccc2)nc(=O)[nH]1	204*[may fluoresce violet]	21	14	86	?	65
Cc1ccc(-n2c(C)cc(/C([O-])=C(/C(=S)Nc3ccc(F)c(Cl)c3)[n+]3ccccc3)c2C)cc1	179*[may fluoresce violet]	33	-14	102	?	66
SMILES	MEP2 TOR yeast	AGP1 TOR yeast	VLA-4 inh	LAP4-GFP MLPCN	CIT2-GFP yeast	RPL19A TOR yeast
COc1ccc(CNC(=O)C2CCN(S(=O)(=O)N3CCCCC3)CC2)cc1	101	98	13	90	102	101
O=C1Cc2cc(NS(=O)(=O)c3ccc([N+](=O)[O-])cc3)cc3c2N1CCC3	102	105	1	95	101	101
CCCC(=O)C1=C(O)C(C(=O)OC)C(C)(C)CC1=Nc1ccccc1 (configuration not stated)	?	89	-1	?	?	77
Oc1ccc(Cl)cc1-c1cc(-c2ccco2)[nH]n1	252*	39	6	98	100	nt
Cc1ccc(-n2ncc3c(=O)n(CC(=O)NC4CCCC4)cnc32)cc1C	?	nt	-1	82	?	39*[may fluoresce violet]
COCCNC(=O)/C(C#N)=C/c1ccc(SC)cc1	101	102	7	106	93	94
Nc1ccc(NC(=S)Nc2ccccc2)cc1	102	99	-2	88	95	101
Cc1cc(C)n(C(=O)/C(C#N)=N/Nc2cc(Cl)cc(Cl)c2)n1	113	84	9	101	103	110
OCCCc1nc2n(n1)C(c1ccccc1)C=C(c1ccccc1)N2 (configuration not stated)	87	98	21	94	93	100
CCCOC(=O)c1ccc(NC(=O)COC)cc1	188*[may fluoresce violet]	25	-7	95	?	63
CC(Nc1cc(C)cc(C)c1)=[N+](C)CCNS(=O)(=O)c1ccc(Cl)cc1	108	114	-9	101	152*[may fluoresce green]	92
CCOC(=O)c1cc(C)[nH]c(=O)c1C#N	680*[may fluoresce violet]	?	-9	70	?	33*[may fluoresce violet]
O=C(CCCC(=O)OCC(F)(F)C(F)F)Nc1ccc(NC(=O)CCCC(=O)OCC(F)(F)C(F)F)cc1	101	106	6	97	101	100
COc1ccc2c(c1)C(=O)N(c1ccccc1OC)C(=O)C2(C)C	102	99	18	115	91	94
CC(C)CC(O)(c1ccccc1)C(CN1CCOCC1)c1ccccc1 (configuration not stated)	378*[may fluoresce violet]	?	0	80	?	22*[may fluoresce violet]
